Test results from PubChem BioAssay (EPA / NIEHS).
Inconclusive results are not listed. Some compounds were tested as several samples or in several runs, with calls that do not always agree. The source made the active and inactive calls. How the source made its calls: active means hit-call score of the fitted dose curve at least 0.9, where 1 is the maximum; inconclusive means response in the unintended direction; inactive means score below 0.9.

biological target: human Thyroid hormone Receptor beta (TRb), THRB (gene 7068) (UniProt P10828); assay: ATG_hTRb_XSP2: Attagene TRANS-FACTORIAL Multi-Species (XSP2) HepG2 Assay for human Thyroid hormone Receptor beta (TRb) (AID 2283840);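 further: actives raise reporter mRNA so potency reflects agonist-like gain of signal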
Sequence (P10828 whole entry, looked up): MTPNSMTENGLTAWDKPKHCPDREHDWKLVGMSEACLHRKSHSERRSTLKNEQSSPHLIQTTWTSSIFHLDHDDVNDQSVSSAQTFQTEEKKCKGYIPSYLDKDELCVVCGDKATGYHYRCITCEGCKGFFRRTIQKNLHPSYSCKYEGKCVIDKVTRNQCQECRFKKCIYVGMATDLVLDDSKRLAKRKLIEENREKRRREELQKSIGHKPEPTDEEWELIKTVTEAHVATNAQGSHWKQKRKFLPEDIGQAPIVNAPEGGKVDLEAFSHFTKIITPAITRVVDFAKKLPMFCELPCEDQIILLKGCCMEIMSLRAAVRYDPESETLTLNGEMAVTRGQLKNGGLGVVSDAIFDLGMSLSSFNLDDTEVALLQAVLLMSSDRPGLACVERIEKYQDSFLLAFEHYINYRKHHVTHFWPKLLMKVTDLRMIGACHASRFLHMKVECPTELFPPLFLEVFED
Protocol: ATG_XSP2_multi-species_TRANS is a cell-based, multiplexed assay created by modifying the existing Attagene TRANS-FACTORIAL system to include a panel of nuclear receptors from some or all the following species: human (Homo sapiens), mouse (Mus musculus), frog (Xenopus laevis), zebrafish (Danio rerio), chicken (Gallus gallus), and turtle (Chrysemys picta). The ECOTOX-FACTORIAL format uses HepG2, a human liver cell line, with measurements taken at 24 hours after chemical dosing in a 24-well plate. Xsp2 included 3 nM 6-alpha-fluorotestosterone and 1.5 nM norgestrel to stimulate the androgen receptor.ATG_hTRb_XSP2 is one of 29 assay components measured or calculated from the ATG_XSP2_multi-species_TRANS assay. It is designed to make measurements of mRNA induction, a form of inducible reporter, as detected with fluorescence intensity signals by Reverse transcription polymerase chain reaction (RT-PCR) and Capillary electrophoresis technology.The assay endpoint ATG_hTRb_XSP2 was analyzed in the positive analysis fitting direction relative to DMSO as the negative control and baseline of activity. Using a type of inducible reporter, measures of mRNA for gain-of-signal activity can be used to understand the reporter gene at the transcription factor-level as they relate to the gene TR. Furthermore, this assay endpoint can be referred to as a primary readout, because this assay has produced multiple assay endpoints where this one serves a reporter gene function. To generalize the intended target to other relatable targets, this assay endpoint is annotated to the nuclear receptor intended target family, where the subfamily is non-steroidal.
Human liver HepG2 cells are transiently transfected with multiple reporter transcription units (MRTUs) in 6-well plates using FuGene 6 reagent (Roche; 3 ml FuGene/1 mg DNA). The MRTU constructs are regulated by a cis-regulating element (promoter). […] A major difference between the CIS and TRANS system is that in CIS activities of endogenous TFs are measured, whereas the TRANS assay evaluates changes in activities of exogenous, chimeric NR-Gal4 proteins. […] At the end of 24 hour incubation, total RNA was isolated using TriZol reagent (Invitrogen). The isolated RNA is then reverse-transcribed using oligo(dT) primer and Mo-MLV reverse transcriptase (Invitrogen) with DNAse I (Ambion) treatment for 30 min. The one-tenth of the produced cDNA was amplified by PCR using Taq DNA polymerase (Invitrogen) and two reporter sequence-specific primers. The PCR products were fluorescently labeled by primer extension with 6-arboxyfluorescein (6-FAM) 5'-labeled reporter sequence-specific primer (2 min at 95 C, 20 s at 68 C and 10 min at 72 C) and these products were digested with 5U of HpaI (New England Biolabs) for 2h at 37 C. The fragments were purified using Qiaquick PCR columns (Qiagen), analyzed on an ABI 3130xL genetic analyzer (Applied Biosystems) with peak positions identified by using a set of X-rhodamine (ROX)-labeled MapMarker1000 molecular weight standards (BioVentures). The raw capillary electrophoresis data was processed using Attagraph software (Attagene).

Compound	outcome	AC50
CCOP(=S)(OCC)O/N=C(\C#N)c1ccccc1	inactive	
[Cl][Sn]([c]1ccccc1)([c]1ccccc1)[c]1ccccc1		0.558 µM (active)
O=c1oc2ccccc2c(O)c1C(CC(O)c1ccc(-c2ccc(Br)cc2)cc1)c1ccccc1 (stereo not drawn)	inactive	
COCCl	inactive	
Oc1cc(Cl)c(Cl)cc1Cl	inactive	
CC(O)(CS(=O)(=O)c1ccc(F)cc1)C(=O)Nc1ccc(C#N)c(C(F)(F)F)c1 (stereo not drawn)	inactive	155 µM (active)

tested on: Sodium/Iodide Symporter (NIS), SLC5A5 (gene 6528); assay: CPHEA_Stoker_NIS_Inhibition_RAIU: CPHEA's Radioactive Iodide Uptake (RAIU) Assay for Sodium/Iodide Symporter (NIS) Inhibition, Stoker and Laws Labs (AID 2283841)
Procedure, shortened: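 HEK293T cells stably expressing human NIS (hNIS-HEK293T-EPA) were exposed to test chemicals at 0.001–100uM (0.5% final DMSO) with 125I at a final 329pM in HBSS/10mM HEPES pH 7.4. After 2 hours at room temperature and ice-cold washes, intracellular 125I was counted as CPM and normalized to DMSO wells.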

Compound	outcome	AC50
CCC[CH2][Sn]([CH2]CCC)([CH2]CCC)[CH2]CCC	inactive	
N#CS		6.43 µM (active)
CCOP(=S)(OCC)O/N=C(\C#N)c1ccccc1	inactive	
O=C(NC(=O)c1c(F)cccc1F)Nc1cc(Cl)c(OC(F)(F)C(F)C(F)(F)F)cc1Cl (stereo not drawn)	inactive	
CC1(C)[C@H](C(=O)O[C@H](C#N)c2cccc(Oc3ccccc3)c2)[C@@H]1/C=C(\Cl)C(F)(F)F	inactive	
CCCCCCCCCCCCOS(=O)(=O)O	inactive	
CCOCn1c(-c2ccc(Cl)cc2)c(C#N)c(Br)c1C(F)(F)F		0.616 µM (active)
CCCCCCCCCCCCc1cccc(S(=O)(=O)O)c1	inactive	
Cc1cc(Cl)ccc1OC(C)C(=O)O (stereo not drawn)	inactive	
CC(=Cc1ccccc1)[N+](=O)[O-]	inactive	
N#CCCC(Br)(C#N)CBr (stereo not drawn)	inactive	
Oc1cc(Cl)c(Cl)cc1Cl	inactive	
CCOc1ccc(N)cc1	inactive	
Oc1c(Br)cc(Br)cc1Br	inactive	
CC(O)(CS(=O)(=O)c1ccc(F)cc1)C(=O)Nc1ccc(C#N)c(C(F)(F)F)c1 (stereo not drawn)		9.92 µM (active)
CC(C)N(C(=O)CCl)c1ccccc1	inactive	
O=C(O)C1(c2ccc3c(c2)OC[C@H](Cc2ccc(-c4ccccc4)cc2)[C@H]3O)CCCC1	inactive	
O=S1OC[C@@H]2[C@H](CO1)[C@]1(Cl)C(Cl)=C(Cl)[C@@]2(Cl)C1(Cl)Cl (stereo partly drawn)	inactive	
O=[N+]([O-])c1ccccc1O	inactive	

tested on: not listed separately; assay: CPHEA_Stoker_NIS_Cytotoxicity: Cytotoxicity Assessment for CPHEA's Radioactive Iodide Uptake (RAIU) Assay for Sodium/Iodide Symporter (NIS) Inhibition, Stoker and Laws Labs (AID 2283897);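 on AC50: active means loss of ATP signal versus DMSO meaning cytotoxicity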
Procedure, shortened: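 hNIS-HEK293T-EPA human kidney cells were exposed for 2 hours at room temperature to test chemicals (0.001–100uM, 0.5% final DMSO) in HEPES-buffered HBSS, pH 7.4. Viability was read as ATP content by luciferase bioluminescence, loss of signal versus DMSO.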

Compound	outcome	AC50
CCC[CH2][Sn]([CH2]CCC)([CH2]CCC)[CH2]CCC	inactive	
N#CS	inactive	
CCOP(=S)(OCC)O/N=C(\C#N)c1ccccc1	inactive	
O=C(NC(=O)c1c(F)cccc1F)Nc1cc(Cl)c(OC(F)(F)C(F)C(F)(F)F)cc1Cl (stereo not drawn)	inactive	
CCCCCCCCCCCCOS(=O)(=O)O	inactive	
CCOCn1c(-c2ccc(Cl)cc2)c(C#N)c(Br)c1C(F)(F)F	inactive	
CCCCCCCCCCCCc1cccc(S(=O)(=O)O)c1	inactive	
CC(=Cc1ccccc1)[N+](=O)[O-]	inactive	
N#CCCC(Br)(C#N)CBr (stereo not drawn)	inactive	
Oc1cc(Cl)c(Cl)cc1Cl	inactive	
CCOc1ccc(N)cc1	inactive	
Oc1c(Br)cc(Br)cc1Br	inactive	
CC(O)(CS(=O)(=O)c1ccc(F)cc1)C(=O)Nc1ccc(C#N)c(C(F)(F)F)c1 (stereo not drawn)		88.7 µM (active)
CC(C)N(C(=O)CCl)c1ccccc1	inactive	
O=C(O)C1(c2ccc3c(c2)OC[C@H](Cc2ccc(-c4ccccc4)cc2)[C@H]3O)CCCC1	inactive	
O=S1OC[C@@H]2[C@H](CO1)[C@]1(Cl)C(Cl)=C(Cl)[C@@]2(Cl)C1(Cl)Cl (stereo partly drawn)	inactive	
O=[N+]([O-])c1ccccc1O	inactive	
